# From PubChem BioAssay AID1016 (Sanford-Burnham Center for Chemical Genomics, 2008)
# Among all 200,000 compounds or so, about 330 (0.17%) were called active.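 How the source made its calls: active means activation factor of 2 or more at 20 µM, a signal rise over negative controls twice the positive control's; inactive means the rest.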 The full list was thinned out, with actives kept by preference.
# Tested on: alkaline phosphatase, intestinal [Bos taurus]
# Assay: bovine intestinal alkaline phosphatase activators, primary screen, biochemical, bovine IAP, CDP-star luminescence (AID 1016)
# Conditions: purified bovine IAP, 30 min, at 20 µM, hits give high values
row,SMILES,activation factor
1,COP(=O)(OC)C(NC(=O)c1ccc(C)cc1)C(Cl)(Cl)Cl (stereo not given),0.8 (inactive)
2,CCOC(=O)C1SC2(C(F)(F)C(F)F)CC1(O)c1c(c(OC)c3occc3c1OC)O2 (stereo not given),0.9 (inactive)
3,Cc1cc(C)cc(NC(=S)NC2CC3CCCC(C2)N3Cc2cccs2)c1 (stereo not given),3 (active)
4,CN(C)CC1CCCCC1OC(=O)c1ccc(Cl)c(Cl)c1 (stereo not given),1 (inactive)
5,CN(C)C(=O)Oc1ccc(OCc2cccc[n+]2C)cc1,1 (inactive)
